We go through eight compounds from PubChem BioAssay (NCI).

About 83,000 compounds went through this panel and 20% of them were active in at least one assay; those are over-represented in the sample as a whole.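 Single-dose data. Exposure time 48 hours. Values below 10 considered active.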 A number with no mark means an inactive call. Activity calls are given as the source filed them.

Test systems include HCT-15 colon; HT29 colon; SNB-75 CNS; SNB-19 CNS; U251 CNS; SK-MEL-5 melanoma; UACC-62 melanoma; LOX IMVI melanoma; SK-MEL-28 melanoma; SK-MEL-2 melanoma; SN12C renal; UO-31 renal; TK-10 renal; ACHN renal; CAKI-1 renal; A498 renal; CCRF-CEM leukemia; MOLT-4 leukemia; EKVX NSCLC.
What all share (test): NCI-60 one-dose screen, 48 h (100 = growth as untreated, 0 = no growth, -100 = all killed)
Common to all, as to conditions: 10 µM unless noted

Consider `COc1cc(CNC(=O)CSc2nc3ccccc3c(=O)n2Cc2cc(OC)c(OC)c(OC)c2)cc(OC)c1OC`, for which the growth was 97.4% in the assay with HCT-15 colon; 108% with HT29 colon; 89.2% with SNB-75 CNS; 92.5% in the assay with SNB-19 CNS; 98% in the assay on U251 CNS; 93.7% with SK-MEL-5 melanoma. The growth with UACC-62 melanoma was 86.8%; in the assay with LOX IMVI melanoma it was 99.9%; in the assay on SK-MEL-28 melanoma, 102%; in the assay on SK-MEL-2 melanoma, 95.9%; in the assay with SN12C renal, 96.6%; with UO-31 renal it was 72.5%. The growth in the assay with TK-10 renal was 99.7%; in the assay on ACHN renal, 98.1%; in the assay on CAKI-1 renal it was 98.5%; in the assay with A498 renal, 88.4%; with CCRF-CEM leukemia, 96.2%; in the assay on MOLT-4 leukemia, 92.7%.

Regarding `CN(C)C1CCC(NC2=CC(=O)C=CC2=O)CC1` (configuration not stated), the growth in the assay on HCT-15 colon is 114%; with HT29 colon, 116%; with SNB-75 CNS, 86.1%; in the assay on SNB-19 CNS it was 115%; in the assay with U251 CNS, 111%; in the assay on SK-MEL-5 melanoma it was 106%. The growth was 110% with UACC-62 melanoma; 97.9% in the assay with LOX IMVI melanoma; 113% with SK-MEL-28 melanoma; 107% with SK-MEL-2 melanoma; 111% in the assay with EKVX NSCLC; 115% with SN12C renal. Moreover, the growth in the assay with UO-31 renal was 92.3%; with TK-10 renal, 113%; in the assay on ACHN renal, 99.2%; with CAKI-1 renal, 100%; in the assay on A498 renal it was 122%; in the assay on CCRF-CEM leukemia it was 107%. Also, in the assay with MOLT-4 leukemia, the growth was 102%.

`O=C(O)C(Cc1ccccc1)N1C(=O)/C(=C/C(Cl)=C/c2ccc([N+](=O)[O-])cc2)SC1=S` (configuration not stated): the growth in the assay with HCT-15 colon is 41.2%; with HT29 colon, 30.8%; with SNB-75 CNS it was 43%; in the assay on SNB-19 CNS, 32.2%; in the assay on U251 CNS it was 8.38% (active); with SK-MEL-5 melanoma it was 2.03% (active). Also, the growth in the assay on UACC-62 melanoma is -56.4% (active); in the assay with LOX IMVI melanoma it was -74.2% (active); with SK-MEL-28 melanoma it was 3.14% (active); with SK-MEL-2 melanoma it was 9.02% (active); in the assay with SN12C renal it was 8.76% (active); with UO-31 renal it was 29.4%. The growth was 50.1% in the assay on TK-10 renal; 40.7% in the assay with ACHN renal; 6.47% (active) in the assay with CAKI-1 renal; 4.14% (active) in the assay with CCRF-CEM leukemia; 0.405% (active) in the assay on MOLT-4 leukemia.

For `C=C1C(=O)O[C@H]2[C@H]1CC/C(Cn1cc(-c3ccccc3C(F)(F)F)nn1)=C\CC[C@@]1(C)O[C@@H]21`, the growth is -70.7% (active) in the assay with HCT-15 colon; -85.3% (active) in the assay on HT29 colon; 35.1% in the assay with SNB-75 CNS; 53.3% with SNB-19 CNS; 13.1% in the assay with U251 CNS; 14.5% with SK-MEL-5 melanoma. Moreover, the growth with UACC-62 melanoma was -61.8% (active); with LOX IMVI melanoma, -91.7% (active); in the assay on SK-MEL-28 melanoma it was -58.9% (active); with SK-MEL-2 melanoma it was -42.2% (active); in the assay on EKVX NSCLC, -78.6% (active); with SN12C renal it was -35.3% (active). Besides, the growth was -94.5% (active) in the assay on UO-31 renal; -50.1% (active) with TK-10 renal; -85.4% (active) in the assay with ACHN renal; -48.8% (active) in the assay with CAKI-1 renal; 25.9% in the assay with A498 renal; -28.5% (active) in the assay on CCRF-CEM leukemia. For the same compound, the growth in the assay on MOLT-4 leukemia was -11.7% (active).

For the compound `COc1ccc(C2=NN(c3ccc(S(N)(=O)=O)cc3)C(c3cn(-c4ccccc4)nc3-c3ccc(Cl)cc3)C2)cc1` (configuration not stated), the growth is 80.8% in the assay on HCT-15 colon; 82.6% with HT29 colon; 89.9% in the assay on SNB-75 CNS; 92.5% with SNB-19 CNS; 84.1% in the assay with U251 CNS; 99.9% in the assay on SK-MEL-5 melanoma. The growth in the assay on UACC-62 melanoma is 88.5%; in the assay with LOX IMVI melanoma, 87.3%; in the assay with SK-MEL-28 melanoma, 103%; in the assay on SK-MEL-2 melanoma, 94.7%; with SN12C renal, 96.7%; in the assay with UO-31 renal, 60.5%. For the same compound, the growth in the assay on TK-10 renal is 90.6%; with ACHN renal it was 95.4%; in the assay on CAKI-1 renal it was 90.9%; in the assay with CCRF-CEM leukemia it was 73.3%; with MOLT-4 leukemia it was 69.2%.

Consider `Cc1ccc2c(c1)C(=O)C(c1c(-c3[nH]c(=O)c4ccc(C)cc4c3O)c(O)c3ccccc3c1O)=NC2=O`, for which the growth in the assay on HCT-15 colon is 13.7%; in the assay with HT29 colon, 21.7%; with SNB-75 CNS, 14.4%; in the assay on SNB-19 CNS it was 26.3%; in the assay on U251 CNS, -16.2% (active); in the assay with SK-MEL-5 melanoma, 25.8%. Moreover, the growth with UACC-62 melanoma is 29.5%; in the assay with LOX IMVI melanoma, 12.1%; with SK-MEL-28 melanoma it was 34.9%; in the assay with SK-MEL-2 melanoma it was 11.8%; in the assay with SN12C renal it was -4.86% (active); in the assay with UO-31 renal it was -11% (active). For the same compound, the growth is 46.9% in the assay on TK-10 renal; 6.58% (active) in the assay on ACHN renal; -2.66% (active) in the assay on CAKI-1 renal; 16.6% with CCRF-CEM leukemia; -13.3% (active) in the assay on MOLT-4 leukemia.

Regarding `COc1cccc2cc(-c3cc4ccccc4[nH]3)c(=NC(=O)c3ccc(Cl)cc3)oc12`, the growth is 43.3% with HCT-15 colon; 64.4% in the assay on HT29 colon; 5.92% (active) in the assay on SNB-75 CNS; 53.5% with SNB-19 CNS; 43.9% in the assay with U251 CNS; 81.7% in the assay with SK-MEL-5 melanoma. Also, the growth was 73.8% in the assay with UACC-62 melanoma; 75.5% in the assay on LOX IMVI melanoma; 82.2% in the assay on SK-MEL-28 melanoma; 83.3% in the assay on SK-MEL-2 melanoma; 77.9% in the assay with EKVX NSCLC; 83.8% in the assay with SN12C renal. Moreover, the growth was 58.4% with UO-31 renal; 96.6% with TK-10 renal; 51.5% with ACHN renal; 53.8% with CAKI-1 renal; 64.9% in the assay on A498 renal; 61.5% with MOLT-4 leukemia.

Turning to `C=CCN=C1NC(=O)/C(=C/c2cc(C(C)(C)C)c(O)c(C(C)(C)C)c2)S1`, the growth is 42.1% in the assay with HCT-15 colon; 26.9% in the assay with HT29 colon; 88.8% in the assay on SNB-75 CNS; 83.6% in the assay on SNB-19 CNS; 77% in the assay with U251 CNS; 49.3% in the assay with SK-MEL-5 melanoma. Moreover, the growth was 63.8% with UACC-62 melanoma; 70.8% with LOX IMVI melanoma; 73.3% with SK-MEL-28 melanoma; 40.1% with SK-MEL-2 melanoma; 91% in the assay with SN12C renal; 67% in the assay with UO-31 renal. The growth with TK-10 renal was 79.4%; in the assay on ACHN renal, 87%; in the assay with CAKI-1 renal, 47.8%; in the assay on CCRF-CEM leukemia it was 69.4%; in the assay with MOLT-4 leukemia, 47.4%.
